GPR151 activ: activates the human receptor GPR151; Q8TDV0; PathHunter beta-arrestin GPR151 cells, luminescence; activation, % at 11.2 µM; hit rate 1% among 650,000; AID 1508602; in the data active means activation above about 4.9%;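 further: 0% = median of compound wells and 100% = cells with positive control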
MITF primary: human MITF inhibition, primary screen; inhibition, % at 2.6 µM; AlphaScreen MITF homodimerization, bead proximity signal; hit rate 0.91% among 650,000; O75030; AID 1259374; in the data active means inhibition above about 50%;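 further: 0% = vehicle wells with protein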
Target sequence (O75030 whole entry, looked up): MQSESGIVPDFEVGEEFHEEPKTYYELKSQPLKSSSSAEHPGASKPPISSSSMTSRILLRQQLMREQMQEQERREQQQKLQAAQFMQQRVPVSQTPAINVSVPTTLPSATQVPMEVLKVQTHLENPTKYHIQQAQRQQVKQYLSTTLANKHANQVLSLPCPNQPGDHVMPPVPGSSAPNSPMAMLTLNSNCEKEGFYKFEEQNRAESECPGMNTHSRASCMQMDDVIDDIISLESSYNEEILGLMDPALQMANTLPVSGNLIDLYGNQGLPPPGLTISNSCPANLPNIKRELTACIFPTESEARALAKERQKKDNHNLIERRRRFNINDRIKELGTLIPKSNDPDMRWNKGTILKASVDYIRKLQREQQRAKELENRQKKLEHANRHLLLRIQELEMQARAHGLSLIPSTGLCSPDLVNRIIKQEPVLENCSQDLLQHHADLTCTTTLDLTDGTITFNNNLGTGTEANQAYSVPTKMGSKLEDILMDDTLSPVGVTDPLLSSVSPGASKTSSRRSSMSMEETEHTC
TEAD-YAP inh: TEAD-YAP interaction inhibition. HEK-TIYL cells, TEAD-Gal4/YAP UAS-luciferase luminescence. inhibition, % at 9.12 µM. hit rate 1.4% among 640,000. AID 1259422; in the data active means inhibition above about 32%;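 further: 0% = median of test compound wells and 100% = reference inhibitor wells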
FBW7 activator: human FBW7 E3 ligase activation, primary screen. Q969H0. AlphaScreen FBW7–phospho-cyclin E peptide binding, activator screen. normalized activity (activation), % at 26.1 µM. hit rate 0.13% among 650,000; in the data active means normalized activity above about 1.9%;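 further: purified mutant Fbw7 with reduced substrate affinity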
GPR151 conf act: confirmation of human GPR151 activators; shares compounds with GPR151 activ; GPR151 PathHunter beta-arrestin cells, luminescence, 90 min; % of EA-reagent control over plate median; activation, % at 11.2 µM; 6,700 tested, under 10 active; AID 1508609;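 active means mean percent activation across replicates above the confirmation screen cutoff of 4.91%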
GPR119 ag: GPR119 activation, counter-screen for GPR151 activators; hit rate 0.3% among 6,700; activation, % at 11.2 µM; shares compounds with GPR151 activ; GPR119 PathHunter beta-arrestin cells, luminescence, 90 min; 0 = compound-well median, 100 = enzyme-acceptor control;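 active means mean percent activation in the counterscreen above 29.09%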;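 further: counterscreen on off-target GPR119 to flag nonselective hits from the GPR151 activator screen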
Numbers without * were called inactive; / = no result given; ! = not confirmed by another sample. A selection: hits, their analogues and other compounds. The true share with any hit is near 3.5%.

SMILES	GPR151 activ	MITF primary	TEAD-YAP inh	FBW7 activator	GPR151 conf act	GPR119 ag
CCC(=O)N1CCCc2ccc(NS(=O)(=O)c3ccc(Cl)cc3)cc21	1.6	6.8	28.6	0.0	/	/
COc1ccc(S(=O)(=O)N2CCN(c3cccc(Cl)c3Cl)CC2)cc1OC	8.3*	0.1	-2.5	-0.2	1.3	-9.1
CCOC(=O)N1CCC(NC(=O)c2ccc(N3CC4CC(C3)c3cccc(=O)n3C4)c(NC(=O)c3ccncc3)c2)CC1 (stereo unspecified)	4.9*	-1.5	-4.7	-0.2	-0.8	-12.1
COc1cccc(/C=N/Nc2nnc3c(n2)[nH]c2ccccc23)c1	-0.4	16.8	-30.9	0.0	/	/
CCOc1ccc(NS(=O)(=O)c2ccc(CN3C(=O)c4cccnc4C3=O)cc2)cc1	0.6	5.2	-2.5	-0.1	/	/
Cc1ccc(CS(=O)(=O)CC2Nc3ccc(C(=O)N4CCN(c5cccc(C(F)(F)F)c5)CC4)cc3NC2=O)cc1 (stereo unspecified)	0.4	-1.1	0.2	-0.2	/	/
COc1ccc(CN2CCC(C(=O)NCC(C)C)CC2)c(OC)c1	-0.7	17.5	5.8	0.0	/	/
[O-]/[N+](=C\c1ccncc1)c1ccc(Cl)cc1	5.2*	-0.6	4.7	0.0	1.8	12.7
COc1cccc2cc(C(=O)NC(C)=O)c(=Nc3ccc(-c4nc5ccc(C)cc5s4)cc3)oc12	-0.5	6.2	3.4	0.1	/	/
CCOc1ccc(NC(=O)/C(C#N)=C\c2ccc(OC)c(C(=O)O)c2)cc1	0.5	16.3	6.9	0.1	/	/
O=C(CCCn1cccc1)Nc1ccc(F)cc1F	6.7*	9.0	5.0	0.0	-0.5	4.6
COc1cccc(NC(=O)CCc2c(C)nc3cc(-c4ccccc4OC)nn3c2C)c1	8.2*	-16.4	-10.0	-0.1	0.4	-6.9
CCc1ccccc1NC(=O)c1ccc(N2CCCCCC2)c([N+](=O)[O-])c1	-1.8	-9.1	0.7	0.0	/	/
O=c1c2ccccc2ncn1Cc1c(F)cccc1F	4.9*	-2.5	0.9	-0.1	-1.1	-15.3
O=C(COc1ccc(Cl)cc1)Nc1nccs1	-3.4	1.3	18.9	0.1	/	/
CCC(=O)Oc1ccc2ccccc2c1-c1c(OC(=O)CC)ccc2ccccc12	1.7	19.4	0.2	0.3	/	/
Cc1cc(S(=O)(=O)NC2CCCCC2)ccc1OCC(=O)Nc1ccccc1F	5.0*	6.2	-8.1	0.8	0.7	12.9
Cc1ccc(C)c(CN2CCc3nnc(CCNC(=O)COc4ccccc4)n3CC2)c1	8.8*	6.2	14.5	-0.1	0.7	5.5
CC1CC(C)CN(C(=O)c2ccc(N3CC4CC(C3)c3cccc(=O)n3C4)c(NC(=O)c3ccc(F)cc3)c2)C1 (stereo unspecified)	6.3*	-8.1	-6.5	0.0	-0.3	5.2
CC1(C)Cc2ccccc2/C(=C/C(=O)C(=O)NCc2ccccc2)N1	6.6*	-21.2	2.3	-0.1	0.1	-0.2
CCCNS(=O)(=O)c1ccc(F)c(C(=O)Nc2cc(Cl)ccc2OC)c1	5.8*	8.0	-10.3	0.7	-1.0	-2.0
O=C(O)C1C(C(=O)Nc2ccccc2)C2C=CC1C21CC1 (stereo unspecified)	7.5*	6.1	3.0	0.2	1.1	16.3
O=C(CSCc1ccc(Cl)cc1)NCCSCc1ccco1	7.8*	5.4	-3.1	0.0	-0.7	-15.8
O=C(OC1CCOC1=O)c1ccc(S(=O)(=O)N2CCCC2)cc1 (stereo unspecified)	-1.6	0.2	-8.7	0.2	/	/
CC(NC(=O)C(=O)N/N=C/c1cccs1)c1ccccc1 (stereo unspecified)	-1.3	-0.6	-22.6	0.6	/	/
COc1ccccc1C(NC(=O)Cc1ccccc1)c1ccc2cccnc2c1O (stereo unspecified)	0.0	22.4	29.3	-1.0	/	/
O=C(c1ccc(Cl)cc1)N1CCN(c2ccc([N+](=O)[O-])c(NCc3ccco3)c2)CC1	6.0*	8.1	-6.7	-0.2	-0.9	-12.9
Cn1c(=O)n(-c2ccc(Cl)cc2)c(=O)c2c3c(sc21)CCC3	-0.4	8.9	-2.1	0.0	/	/
COCCN(C(=O)Cc1ccc(F)cc1)C1CCN(Cc2ccncc2)CC1	6.6*	7.5	1.5	0.0	-1.3	-13.7

High-throughput results deposited in PubChem by The Scripps Research Institute Molecular Screening Center.
